The record followed here is PubChem BioAssay AID1063 (University of Pittsburgh Molecular Library Screening Center, 2008).

In all, about 200,000 compounds went through this assay and about 18,000 (9%) were called active. Rule as the data show it: active = inhibition above about 50%; inactive = the rest. Many of the other results were omitted from the sample, so actives are more common in it than they were.

The nature of the test: antileishmanial activity against promastigotes – primary screen (AID 1063).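 Also: promastigotes grown with compound for 44 hours at 28 °C.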 The note with it: Leishmania major promastigotes, resazurin fluorescence viability; at 10 µM; active compounds read high.
As for `CCOC(=O)C1CCN(C(=O)Cn2cc(C#N)c3ccccc32)CC1`, the inhibition is 0.22% (inactive).

For `CCOC(=O)C1CCN(c2ncnc3c2c(-c2ccccc2)cn3-c2ccc(C)cc2)CC1`, the inhibition is -6.27% (inactive).

As to `CCOC(=O)c1ccc(NC(=S)Nc2cc(C)cc(C)n2)cc1`, the inhibition is 5.79% (inactive).

`CCCC/S(C)=N/S(=O)(=O)c1ccc(C)cc1` (centres undefined): the inhibition was -10.2% (inactive).

On to `CCCc1[nH]nc2c1C(c1ccc(OC)c(Cn3nc(C)c(Br)c3C)c1)C(C#N)=C(N)O2` (centres undefined), for which the inhibition was 41.6% (inactive).

In the case of `CCc1cc2cc(OC)ccc2nc1SCC(=O)Nc1cc(OC)c(OC)cc1C(=O)O`, the inhibition was -7.93% (inactive).

On to `C/C(=N\NC(=O)c1cccnc1)c1ccc(-n2ccnc2)cc1`, for which the inhibition is -1.06% (inactive).

With `O=C(/C=C\NCC(=O)c1ccccc1)c1ccccc1`, the inhibition is 2.41% (inactive).

In the case of `COc1ccc(N2CCN(C(=O)CNS(=O)(=O)c3ccc(C)c(C)c3)CC2)cc1`, the inhibition was 6.23% (inactive).

On to `COc1ccc(/C=C/CN2CCN(Cc3ccc(C)cc3)C(CCO)C2)cc1` (centres undefined), for which the inhibition was 67.4% (active).

For the molecule `COc1ccc(/C=C(\C#N)C(=O)ONC2=NCCCCC2)cc1`, the inhibition is -4.23% (inactive).

Take `CCCCN(CC)CCNC(=O)CCNC(=O)Cn1ccc2ccccc2c1=O`: the inhibition was 0.35% (inactive).

In the case of `CC(=O)Nc1cccc(/C(C)=N/NC(=O)c2c(-c3ccccc3Cl)noc2C)c1`, the inhibition was 3.3% (inactive).

Take `O=C(N/N=C/C=C/c1ccco1)c1cccs1`: the inhibition is -2.33% (inactive).

Turning to `CC1=CC(C)(C)Nc2ccc(OC(=O)CN3C(=O)C4CCCCC4C3=O)cc21` (centres undefined), the inhibition was 100% (active).

For the molecule `O=C(Nc1ccc(N2C(=O)c3cccc4cccc(c34)C2=O)cc1)c1ccc(N2CCCCC2)c([N+](=O)[O-])c1`, the inhibition is 75% (active).

As to `Cc1ccc(/C=N/NC(=O)C(NC(=O)c2ccccc2)c2n[nH]c(=O)c3ccccc23)cc1` (centres undefined), the inhibition was -1.59% (inactive).

As to `CCCC(C)C(=O)NCc1ccncc1` (centres undefined), the inhibition is -1.46% (inactive).

Regarding `Cc1ccc(S(=O)(=O)NCCc2nnc3ccc(SCc4cccnc4)nn23)cc1`, the inhibition is -6.61% (inactive).

Turning to `COc1ccccc1NC(=O)COC(=O)Cc1ccc(S(=O)(=O)N2CCCCC2)s1`, the inhibition is 6.48% (inactive).

Regarding `CC(=O)NC(Cc1ccccc1)C(=O)NC1CCN(c2ncccc2[N+](=O)[O-])CC1` (centres undefined), the inhibition was 57.3% (active).

As to `O=C1N=C(N2CCCC2)S/C1=C\c1cccc(Br)c1`, the inhibition was 96.6% (active).

On to `O=C(c1ccc2c(c1)OCO2)N1CCOCC1`, for which the inhibition is -6.99% (inactive).

With `O=C(COC(=O)C12CC3CC(CC(O)(C3)C1)C2)NC12CC3CC(CC(C3)C1)C2`, the inhibition was 17.4% (inactive).

Turning to `COc1cccc(/C=C2\SC(=N)N(c3ccc(F)cc3)C2=O)c1`, the inhibition is 5.76% (inactive).

Turning to `Cc1ccc(C(=O)NC(=S)Nc2ccc(N3CCOCC3)cc2)cc1`, the inhibition is -0.73% (inactive).

Regarding `COC(=O)c1ccc(NC(=O)CSc2nnc(CNc3ccc(OC)cc3)n2C)cc1`, the inhibition was 9.68% (inactive).

In the case of `O=C(NNC(=O)C1CCN(c2ncccn2)CC1)c1ccccc1`, the inhibition was -7.74% (inactive).

Turning to `Cc1ccc(C2CC(c3cccc(C)c3)n3nc(N)nc3N2)cc1` (centres undefined), the inhibition was 67.6% (active).

In the case of `C=C(C)CNC(=S)N/N=C/c1ccccc1OCC(=O)O`, the inhibition is -1.38% (inactive).

As to `CCC(C)NC(=O)CCCc1ccccc1` (centres undefined), the inhibition was 13.2% (inactive).

Regarding `O=C(c1ccc(F)cc1)n1cc(C(=S)N2CCOCC2)c2ccccc21`, the inhibition is -2.86% (inactive).

Consider `N#C/C(C(=O)N1CCOCC1)=C1/SC(Cc2ccc(F)cc2)C(=O)N1c1ccccc1` (centres undefined), for which the inhibition is -0.55% (inactive).

For `O=C(CC1SCCNC1=O)Nc1ccc(Cl)cc1` (centres undefined), the inhibition is -5.68% (inactive).

Turning to `O=C(N/C(=C\c1ccc(F)cc1)C(=O)N1CCCCCC1)c1ccccc1`, the inhibition was -5.92% (inactive).

For `COc1ccccc1N1CCN(c2ccc([N+](=O)[O-])nc2)CC1`, the inhibition was -10.8% (inactive).

On to `O=C(CSc1nc2ccc([N+](=O)[O-])cc2[nH]1)c1ccc(Cl)cc1`, for which the inhibition was -1.01% (inactive).

Regarding `O=C(CN1CCOCC1)Nc1c(Cl)cc(Cl)cc1Cl`, the inhibition is -3.49% (inactive).

With `CC(C)C(=O)NC(=S)Nc1ccccc1F`, the inhibition was -3.27% (inactive).

For the molecule `O=[N+]([O-])c1ccc(Sc2n[nH]c(-c3ccco3)n2)nc1`, the inhibition was 4.36% (inactive).

On to `CCN1CCCC1Cn1cnc2c([nH]c3cc(OC)ccc32)c1=O` (centres undefined), for which the inhibition was 10.5% (inactive).

In the case of `CCC(C)(C)NC(=O)C1c2ccccc2Oc2ccccc21`, the inhibition is 1.22% (inactive).

In the case of `CC(C)(C)NC(=O)c1cccc(NC(=O)Cc2ccc(Br)cc2)c1`, the inhibition was 94.5% (active).

In the case of `O=C(OCc1ccc([N+](=O)[O-])cc1)c1ccccn1`, the inhibition was -0.28% (inactive).

With `COc1ccc(C(CC(=O)O)NC(=O)Cc2ccccc2)cc1` (centres undefined), the inhibition is -6.94% (inactive).

Turning to `CCC(=O)Nc1ccc2nc(C)n(Cc3ccccc3Cl)c(=O)c2c1`, the inhibition was 4.75% (inactive).

On to `Cc1ccccc1NC(=O)CN1C(=O)N/C(=C\c2cccn2-c2cccc(C(=O)O)c2)C1=O`, for which the inhibition was -4.64% (inactive).

In the case of `Cc1cccc2cc(CN(Cc3ccc4c(c3)OCO4)Cc3nnnn3C3CCCC3)c(=O)[nH]c12`, the inhibition was 71.8% (active).

As to `COc1cccc(CC2(CO)CCN(Cc3cnc(-c4cccc(C)c4)nc3)CC2)c1`, the inhibition was 4.89% (inactive).

Consider `O=C(CCCc1ccccc1)NCc1ccccc1`, for which the inhibition is -8% (inactive).

For the molecule `CCn1nccc1C(=O)Nc1ccc(S(=O)(=O)NC23CC4CC(CC(C4)C2)C3)cc1`, the inhibition was 47.6% (inactive).

For the molecule `CCC1SC(CC)C(=O)N(CC(=O)NC2CCCCC2)C1=O` (centres undefined), the inhibition is -5.41% (inactive).

Take `CCOC(=O)C1C(c2ccc(Cl)cc2)NC(=S)NC1(O)C(F)(F)F` (centres undefined): the inhibition is -2.87% (inactive).

For `C=CCn1c(SCC(=O)CC(=O)OCC)nc2cc(C(=O)N3CCC(C(N)=O)CC3)ccc2c1=O`, the inhibition was -4.29% (inactive).

On to `CCOc1ccccc1NC(=O)Nc1cc(OC)ccc1OC`, for which the inhibition was -3.92% (inactive).

For `COc1ccc(C(=O)COC(=O)c2ccc3ccccc3n2)cc1`, the inhibition was -7.38% (inactive).

For `Cc1cccc(NC(=S)NC23CN4CN(CN(C4)C2)C3)c1`, the inhibition was -0.78% (inactive).

For `O=C(Nc1c2c(nc3ccccc13)CCCC2)c1ccccc1Br`, the inhibition is 6.31% (inactive).

As for `COc1cc(C(=O)N2CCN(C/C=C/c3ccccc3)CC2)cc(OC)c1C`, the inhibition is 54.7% (active).

For the molecule `COC(=O)N/N=C/c1cn(CCCOc2ccc(C)cc2)c2ccccc12`, the inhibition is 55.6% (active).

As for `OCCC1CN(Cc2cccc(O)c2)CCN1CCc1ccccc1` (centres undefined), the inhibition is -0.63% (inactive).

For the molecule `Cc1ccc(N/N=C2\COC(C)(C)CC2=O)cc1`, the inhibition is 0.62% (inactive).

On to `CCOC(=O)N1CCN(Cc2nc(N)nc(Nc3ccc(C)cc3)n2)CC1`, for which the inhibition was 3.79% (inactive).

`CCCCn1c(=O)c(C(C)=O)c(O)c2ccccc21`: the inhibition is -2.04% (inactive).

As to `Cc1ccc(NN=C2C(=O)OC(C)(C)OC2=O)c(C)c1`, the inhibition is -4.89% (inactive).

Regarding `CC(=C1C(=O)c2ccccc2C1=O)N1CCN(c2ccccn2)CC1`, the inhibition is -2.16% (inactive).

With `CC1=C(C(N)=O)C(c2sccc2C)n2nnnc2N1` (centres undefined), the inhibition is -2.53% (inactive).

As to `Cc1ccc(COc2ccc(/C=N/NC(=O)CN3CCCCC3)cc2)cc1`, the inhibition was 5.55% (inactive).

As for `CCCN(CC(=O)Nc1ccc(OC)c(OC)c1)CC(=O)Nc1ccc(F)c(F)c1F`, the inhibition was -4.92% (inactive).

On to `CCC(C)NCCOCCOc1ccc(Br)cc1C` (centres undefined), for which the inhibition is 99% (active).

Consider `CN(C)CCN=c1cc(-c2ccccc2)oc2ccc(Cl)cc12`, for which the inhibition is 63% (active).

Take `COC(=O)C1=C(C)N(c2ccc(Br)cc2)C(=O)/C1=C\c1ccco1`: the inhibition is 24.7% (inactive).

For the molecule `CC(CC(=O)O)CC(=O)NNC(=O)c1cccc(Br)c1` (centres undefined), the inhibition is -4.63% (inactive).

With `C/C(=N\Nc1nc2ccccc2[nH]1)c1cccs1`, the inhibition is 77.2% (active).

With `O=C(OCC(=O)c1cccs1)c1ccc([N+](=O)[O-])o1`, the inhibition is 13.5% (inactive).

Take `O=C(Nc1ccc(S(=O)(=O)N2CCCCC2)cc1)c1cnccn1`: the inhibition is -3.44% (inactive).

For `Cc1cccn2c(CN(C)C3CCCc4ccccc43)c(C(=O)N3CCOCC3)nc12` (centres undefined), the inhibition is 7.87% (inactive).

As to `COc1ccccc1CNC(=O)c1ccc(SC)cc1OC`, the inhibition is 66.9% (active).

Consider `O=C1c2ccccc2NC(c2ccccc2O)N1NS(=O)(=O)c1ccccc1` (centres undefined), for which the inhibition was 7.23% (inactive).

On to `O=C1Nc2cc(Cl)c(Cl)cc2N(O)N1c1ccccc1Cl`, for which the inhibition was -6.67% (inactive).

As for `O=C(NCCCN1CCOCC1)c1cnn2c(-c3ccccc3)cc(-c3ccccc3)nc12`, the inhibition is 19% (inactive).

Regarding `N=C(N)SCc1cccc2ccccc12`, the inhibition is 5.8% (inactive).

With `CCCCN(CC(=O)NC(C)(C)C)C(=O)C(=O)Nc1ccc2c(c1)OCCO2`, the inhibition was -6.64% (inactive).

With `CCC(C)NC(=O)c1ccc(N2CCC3(CC2)OCCO3)c([N+](=O)[O-])c1` (centres undefined), the inhibition was -0.6% (inactive).

Regarding `COc1ccc(-c2nnc(SC(=O)N3c4ccccc4Sc4ccccc43)o2)cc1`, the inhibition is 84.1% (active).

As for `O=C(Nc1ccc2cn[nH]c2c1)c1ccc(S(=O)(=O)N2CCOCC2)cc1`, the inhibition is -3.16% (inactive).

With `Cc1ccc(S(=O)(=O)N(C)C)cc1NC(=O)c1ccccc1Br`, the inhibition is -1.67% (inactive).

For the molecule `Fc1cnc(N2CCOCC2)nc1NCc1ccccc1`, the inhibition was 0.72% (inactive).

Consider `Cc1ccccc1-c1nnc(SCC(=O)NCc2ccc3c(c2)OCO3)n1C`, for which the inhibition was -5.07% (inactive).

Take `Cc1ccnc(NC(=O)c2ccco2)n1`: the inhibition was -6.16% (inactive).

Turning to `COc1ccc(NC(=S)NCC2CCN(c3ccc(OC)cc3)C2)cc1` (centres undefined), the inhibition was 74.9% (active).

In the case of `Cc1ccc([N+](=O)[O-])c(OCCCNCC(C)O)c1` (centres undefined), the inhibition is -0.76% (inactive).

In the case of `COc1cc(CNC2CCCCC2)c(Br)cc1OC1CCCC1`, the inhibition is 60.8% (active).

On to `CC(=O)NC(Cc1ccc(F)cc1)C(=O)O` (centres undefined), for which the inhibition was 83.9% (active).
